From PubChem
aSyn 5UTR act – Activators via SNCA 5'UTR binding, MLPCN | alpha-synuclein 5'UTR reporter, activators screen | activity score, % (tested at 7.5 µM), hits read low | 7.1% of 300,000 active | AID 1814; in the data active = activity score below about -60%
* = called active by the depositor. Not all results are given here.

O=C(COc1ccc2c(c1)CCC2)N1CCc2ccccc21 was read as aSyn 5UTR act -123*.
For CCCCCC(=O)Nc1nc2ccccc2[nH]1 the results were aSyn 5UTR act -177*.
Screening O=C(CSc1nnnn1-c1ccccc1)c1ccco1 returned aSyn 5UTR act -63*.
For Cc1cc(/C=N/Nc2ncnc(N)c2[N+](=O)[O-])c(C)n1-c1ccccc1 the results were aSyn 5UTR act 95.
Screening S=c1nc(NCCc2ccccc2Cl)c2ccccc2[nH]1 returned aSyn 5UTR act -114*.
Screening Cc1ccc(NC(=O)COc2ccccc2C=O)cc1Cl returned aSyn 5UTR act -121*.
CC(=O)c1ccc2noc(-c3cccc(C)c3)c2c1 was read as aSyn 5UTR act -99*.
`CC1=CC(C)(C)N=C(Nc2ccc(C)cc2)S1` gave aSyn 5UTR act -169*.
CC(=O)c1sc(N/N=C\c2ccc(N(C)C)cc2)nc1C was read as aSyn 5UTR act -135*.
Screening Clc1ccsc1-c1csc(-c2cccnc2)n1 returned aSyn 5UTR act -85*.
Cc1ccc(-c2nc(NC(=O)c3nn(C)cc3[N+](=O)[O-])sc2C)cc1 was read as aSyn 5UTR act 99.
For O=C(Nc1cc(Br)ccc1O)c1cc(-c2ccc3c(c2)OCO3)on1 the results were aSyn 5UTR act -108*.
`O=C(NC1CC1)c1sc2cc(Cl)ccc2c1Cl` gave aSyn 5UTR act -97*.
`Cn1ccs/c1=N\C(=O)Nc1cccc(Cl)c1` gave aSyn 5UTR act -154*.
For Cc1ccccc1SCCNC(=O)c1ccccc1Br the results were aSyn 5UTR act -107*.
Screening O=C(CCl)N1CCCC1c1ccc2c(c1)OCCO2 (configuration not stated) returned aSyn 5UTR act -152*.
`Cc1cc(Cl)c2oc(C(=O)N(C)C3CCOC3)c(C)c2c1` (configuration not stated) gave aSyn 5UTR act -108*.
Screening Cc1cc(/C=C2\SC(=S)NC2=O)c(C)n1-c1ccc(O)cc1 returned aSyn 5UTR act -68*.
`CC(=O)Nc1ccccc1C(=O)C(=O)Nc1ccc(Cl)cc1` gave aSyn 5UTR act -106*.
`CCOc1ccc(-c2cn(-c3cccc(SC)c3)c(=O)[nH]2)cc1` gave aSyn 5UTR act -72*.
`Cc1c(C(=O)OC(C)C)sc(N)c1C(=O)OC(C)C` gave aSyn 5UTR act -120*.
Screening Cc1cc(C)n2nc(-c3ccc(Cl)cc3)cc2n1 returned aSyn 5UTR act -129*.
CC(NS(=O)(=O)c1cccc(Cl)c1)C(=O)Nc1ccc(-c2nc3ccccc3s2)cc1 (configuration not stated) was read as aSyn 5UTR act -139*.
`COc1ccc(-c2ncc3ccccn23)cc1` gave aSyn 5UTR act -142*.
`O=C(Nc1nc2c(Cl)ccc(Cl)c2s1)c1ccco1` gave aSyn 5UTR act -184*.
Screening CCOc1ccc2nc3cc(NCc4ccc(OC)cc4)ccc3c(N)c2c1 returned aSyn 5UTR act 109.
For Cc1ccc(C(=O)OCC(=O)c2cc(C)n(CC3CCCO3)c2C)cc1 (configuration not stated) the results were aSyn 5UTR act -161*.
For CN(C)c1ccc(/C=N/NC(=O)c2cc(-c3ccc4c(c3)OCO4)n[nH]2)cc1 the results were aSyn 5UTR act -137*.
`CCN(CC)S(=O)(=O)c1cccc(NC(=O)c2cc3ccccc3o2)c1` gave aSyn 5UTR act -126*.
For Cc1ccc(C(=O)Nc2ccc3c(c2)ncn3C)cc1 the results were aSyn 5UTR act -115*.
COc1ccc(/C(=N/Nc2ncnc3ccccc23)C(=O)O)cc1 was read as aSyn 5UTR act -79*.
For CC(/C=C/c1ccccc1)=N\NC(N)=S the results were aSyn 5UTR act -100*.
Screening CCC(=O)N1CCN(c2ccc(NC(=O)c3ccc([N+](=O)[O-])o3)cc2Cl)CC1 returned aSyn 5UTR act 77.
Screening C/C(=N\Nc1nccnc1Cl)c1ccc(O)c(C)c1 returned aSyn 5UTR act -180*.
Screening CN(Cc1cn[nH]c1-c1ccc(-c2ccccc2)cc1)CC1CCOCC1 returned aSyn 5UTR act -93*.
`Cc1noc(C(=O)Nc2sc3c(c2C#N)CCC3)c1Cl` gave aSyn 5UTR act -67*.
For Cc1nn2c(-c3ccccc3)ccnc2c1-c1ccccc1 the results were aSyn 5UTR act -139*.
For Cc1nn(-c2ccccc2)c(C)c1Cc1ccc(O)cc1 the results were aSyn 5UTR act -117*.
Screening CCOc1ccc(-c2cnc3ccccc3n2)cc1 returned aSyn 5UTR act 92.
`O=C(N1CCOCC1)N1CCN(c2nc(-c3ccccc3)cs2)CC1` gave aSyn 5UTR act -77*.
Screening C(=N\Nc1nc2ccccc2[nH]1)/c1ccncc1 returned aSyn 5UTR act -147*.
`CC(C)(C)C(=O)NC(=S)NNC(=O)c1sc2ccccc2c1Cl` gave aSyn 5UTR act 89.
Cn1cccc1C(=O)OCc1ccc(C(C)(C)C)cc1 was read as aSyn 5UTR act -141*.
C/C(=N\Nc1ccc([N+](=O)[O-])cc1)c1cc2ccccc2o1 was read as aSyn 5UTR act -73*.
Screening NC(=O)c1c(NC(=O)c2ccco2)sc2c1CCC2 returned aSyn 5UTR act -277*.
`CC(C)OC(=O)/C(C#N)=C/c1c[nH]c2ccccc12` gave aSyn 5UTR act -80*.
For COC(=O)N/N=C\C=C\c1ccc2c(c1)OCO2 the results were aSyn 5UTR act -134*.
For COc1cc2c(OC(C)=O)c3c(c(-c4ccc5c(c4)OCO5)c2cc1OC)C(=O)OC3 the results were aSyn 5UTR act 113.
`Cn1/c(=N/N=C/c2ccc(N3CCOCC3)cc2)sc2ccccc21` gave aSyn 5UTR act -65*.
Screening [O-]/[N+](=C\c1ccco1)c1ccc(Cl)cc1 returned aSyn 5UTR act -164*.
`CCN(CC)c1ccc(NC(=O)c2cncc(Br)c2)cc1` gave aSyn 5UTR act -279*.
For O=[N+]([O-])c1ccc(N2CCN(c3ccccc3)CC2)nc1 the results were aSyn 5UTR act -76*.
Screening CCCc1ccc(-c2cc(C(=O)NCCc3ccc(S(N)(=O)=O)cc3)c3ccccc3n2)cc1 returned aSyn 5UTR act -115*.
Screening CC(C)Oc1ccc(C(=O)Nc2nnc(SCC(=O)N3CCOCC3)s2)cc1 returned aSyn 5UTR act 98.
COc1ccc(N2C(=O)c3ccccc3NC23CCC(C)CC3)cc1 (configuration not stated) was read as aSyn 5UTR act -106*.
Screening O=C(CSc1nccn1-c1ccc(F)cc1)Nc1ccc2c(c1)OCO2 returned aSyn 5UTR act -65*.
Screening COC(=O)C1C(=O)C(C(=O)/C=C/c2ccccc2)C(=O)CC1(C)C (configuration not stated) returned aSyn 5UTR act -134*.
For O=C(/C=C/c1ccc2ccccc2c1)c1ccoc1 the results were aSyn 5UTR act -123*.
For CCOC(=O)C1(Cc2cccc(Cl)c2)CCCN(C(=O)c2cc(C)on2)C1 (configuration not stated) the results were aSyn 5UTR act -72*.
Screening COc1ccc(-n2cc3ccc([N+](=O)[O-])cc3n2)cc1 returned aSyn 5UTR act -91*.
Screening Cc1ccc2nc(COc3ccc(Cl)cc3)cc(=O)n2c1 returned aSyn 5UTR act -109*.
`COc1ccc(C(=O)Nc2ccc(/C(C)=N/NC(=O)c3ccccc3O)cc2)cc1OC` gave aSyn 5UTR act -69*.
`COC(=O)c1sccc1-c1ccc(/C=N/OC(=O)c2ccccc2)o1` gave aSyn 5UTR act -69*.
Screening COc1ccc(-c2nc(-c3ccccn3)no2)cc1 returned aSyn 5UTR act 107.
`O=C(c1ccccc1)c1coc2ccc(O)c(Cl)c12` gave aSyn 5UTR act -96*.
